The text below walks through data of PubChem BioAssay.

The other results are listed elsewhere or left out. Values without a mark were called inactive. Activity calls are given as the source filed them.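 How the source made its calls: active means fluorescence ratio rise of at least 3 SD above the vehicle-control mean, seen in both replicates; inactive means the rest.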

In this assay the target is Inward rectifier potassium channel 2 (Mus musculus) (UniProt P35561). The assay is described as follows: PubChem AID 2345.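 Further: 0% = vehicle mean plus 3 SD and 100% = vehicle minus no-stimulus blank window.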 To be noted: HEK293 Kir2.1, FluxOR thallium flux fluorescence; at 10 µM; stronger effect = higher value.
Sequence of Inward rectifier potassium channel 2 (Mus musculus) (P35561 whole entry, looked up): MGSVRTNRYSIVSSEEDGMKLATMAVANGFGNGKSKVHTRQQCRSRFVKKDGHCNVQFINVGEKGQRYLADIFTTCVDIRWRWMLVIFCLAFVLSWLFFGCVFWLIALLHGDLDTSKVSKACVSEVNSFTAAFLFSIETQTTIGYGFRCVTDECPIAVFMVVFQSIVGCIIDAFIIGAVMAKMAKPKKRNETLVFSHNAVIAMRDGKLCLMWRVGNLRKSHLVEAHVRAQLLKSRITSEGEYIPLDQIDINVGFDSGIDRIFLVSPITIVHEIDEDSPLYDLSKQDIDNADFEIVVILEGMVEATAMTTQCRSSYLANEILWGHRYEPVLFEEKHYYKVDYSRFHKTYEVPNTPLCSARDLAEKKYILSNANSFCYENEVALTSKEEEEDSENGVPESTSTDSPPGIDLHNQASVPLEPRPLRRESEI
As for `CC(NC(=O)Nc1ccccc1)c1ccccc1` (configuration not stated), the activity over 3SD threshold was -35.8%.

As to `CCCc1nc2sc3c(c2c(=O)n1NC(=O)CCCl)CCCC3`, the activity over 3SD threshold was -17.7%.

For `Cc1cccc(NC(=O)c2nc(S(=O)(=O)Cc3ccccc3)ncc2Cl)c1`, the activity over 3SD threshold is -36%.

With `CCC1(C)Cc2c(sc3[nH]c(=S)n(Cc4ccccc4)c(=O)c23)CO1` (configuration not stated), the activity over 3SD threshold was 10.5% (active).

`CCCCNC(=O)Nc1c(C)cc(SC#N)cc1C`: the activity over 3SD threshold was -33.2%.

In the case of `COc1cccc(NC(=O)C2C(c3ccccc3)C2(Cl)Cl)c1` (configuration not stated), the activity over 3SD threshold is -29.8%.

As to `Cc1cccc(NC(=S)NC(=O)c2ccc(Br)o2)c1`, the activity over 3SD threshold is -35.5%.

For the molecule `O=C(Nc1ccc(Oc2ccccc2)cc1)c1ccco1`, the activity over 3SD threshold was -25.3%.

Consider `S=C(NCc1ccc(Cl)cc1)NC12CC3CC(CC(C3)C1)C2`, for which the activity over 3SD threshold was -9.25%.

In the case of `CS(=O)(=O)c1sc(C(=O)NC(=S)Nc2ccc(OC(F)(F)F)cc2)c2c1C=CCC2`, the activity over 3SD threshold is -36.7%.

For `COc1ccc(C(=O)Nc2ncc3c(n2)-c2ccccc2CC3)cc1`, the activity over 3SD threshold is -29.6%.

Take `Oc1c(Cl)cc(Cl)cc1/C=N/c1ncn[nH]1`: the activity over 3SD threshold was -28.1%.

Turning to `CCn1c(O)c(N=NC2=NC(=O)CS2)c2cc(C)ccc21`, the activity over 3SD threshold is -27.4%.

Regarding `Cc1ccc(S(=O)(=O)N2CCN(C(=O)COC(=O)c3c(C)cc(C)cc3C)CC2)c(C)c1`, the activity over 3SD threshold was -17.6%.

Take `Cc1ccc(CS(=O)(=O)c2ncc(Cl)c(C(=O)Nc3nnc(C)s3)n2)cc1`: the activity over 3SD threshold is -51.4%.

For `O=C(NNC1=C(C(=O)C(F)(F)F)CCC1)c1ccncc1`, the activity over 3SD threshold was -36.3%.

On to `CC(NC(=O)Nc1cccc([N+](=O)[O-])c1)c1ccc2c(c1)OCO2` (configuration not stated), for which the activity over 3SD threshold is -29.4%.

For `O=C(NCc1ccc2c(c1)OCO2)c1ccc(Cl)s1`, the activity over 3SD threshold is -17.6%.

Take `CCn1c(=S)[nH]c2sc3c(c2c1=O)CCCCC3`: the activity over 3SD threshold was -16.8%.

On to `CCn1c2ccccc2c2cc(NC(=O)CNC)ccc21`, for which the activity over 3SD threshold was -90%.

On to `CCC1(C)Cc2c(sc3nnn(CC(=O)Nc4ccc(Cl)cc4)c(=O)c23)CO1` (configuration not stated), for which the activity over 3SD threshold is -36.4%.

For the molecule `N#Cc1c(-c2ccccc2)nc(SCc2cccc(C(F)(F)F)c2)[nH]c1=O`, the activity over 3SD threshold was -39.2%.

Consider `CCOC(=O)c1sc(=S)n2c1[nH]c(=O)c1ccc(C(=O)OC)cc12`, for which the activity over 3SD threshold is -43.9%.

With `CCOC(=O)c1c(NC(=S)NC)sc2c1CCCC2`, the activity over 3SD threshold was -37.6%.

`Cc1ccc(/C=N/NC(=O)c2cc3ccccc3cc2O)o1`: the activity over 3SD threshold is -20.1%.

`CCN(CC(=O)NC(=O)NCc1ccccc1)Cc1nc2ccccc2c(=O)[nH]1`: the activity over 3SD threshold is -39%.

With `CSc1nnc(NC(=O)c2nc(S(=O)(=O)Cc3ccc(C)cc3)ncc2Cl)s1`, the activity over 3SD threshold is -50.4%.

In the case of `FC(F)(F)c1cccc(NC(=S)Nc2cccc(Cl)c2)c1`, the activity over 3SD threshold was -40.2%.

On to `CCc1ccc(NC(=O)C(=O)NNC(=O)c2cccs2)cc1`, for which the activity over 3SD threshold was -22.9%.

Consider `Cc1[nH]n(-c2cccc(Cl)c2)c(=O)c1/C=N/n1c(C)nc2ccccc2c1=O`, for which the activity over 3SD threshold was -35.9%.

For the molecule `CC1=C/C(=N\OS(=O)(=O)c2ccccc2)C=CC1=O`, the activity over 3SD threshold is -51.4%.

In the case of `O=C(NCc1ccc2c(c1)OCO2)C12CC3CC(CC(C3)C1)C2`, the activity over 3SD threshold was -47%.
